This passage reports fold change and outcome results from PubChem BioAssay AID1259240 (Keith Lab, Institute of Cancer Science, University of …, 2017).

The structures appear in SMILES notation. Activity calls are given as the source filed them. No stated cut-off is given here; in the data, active means fold change mostly below about -2 (no sharp cut-off); inactive means mostly above about -1.8.

A short description of the assay: modulation of TERT promoter-driven luciferase – cell-based, luciferase reporter, human, primary screen (AID 1259240). Conditions: A2780 TERT promoter luciferase reporter, 16 h; at 20 µM, fold versus average of vehicle-only wells. In general terms: In a reporter assay the amount or activity of a reporter protein is the signal.
For the molecule `CCc1ccc2c(c1)c1n[nH]c(=S)nc1n2C`, the fold change is -1.88 (inactive).
Consider `COc1cc(OC)c(-c2nc(-c3cccnc3)no2)cc1OC`, for which the fold change was 1.51 (inactive).
For the molecule `CC1(C)CC(=O)c2sc(NC(=O)Cc3ccc(Br)cc3)nc2C1`, the fold change was -3.4 (active).
Still for that read-out and setting: then `COc1cc2cc(=O)[nH]c(C)c2cc1OC`, with 1.08 (inactive); and `CCN(CC)S(=O)(=O)c1ccc2c(c1)N(CC(=O)NC1CC1)C(=O)CO2`, with -1.73 (inactive).
Take `Cc1cccc(NC(=O)C2CCCN(S(=O)(=O)c3cnc[nH]3)C2)n1` (stereo not given): the fold change is -2.48 (active).
`CCCOc1ccc(Cc2nn3c(=O)/c(=C\c4cccc(OC(C)=O)c4)sc3nc2=O)cc1`: the fold change was -1.43 (inactive).
As to `CC(O)C(Nc1ncnc2ccccc12)C(=O)O` (stereo not given), the fold change is -1.06 (inactive).
On to `C1=C(c2cccnc2)Nc2nc3ccccc3n2C1c1cccs1` (stereo not given), for which the outcome was inactive.
With `O=C1C2ON(c3ccccc3)C(c3ccncc3)C2C(=O)N1c1ccc(N2CCOCC2)cc1` (stereo not given), the fold change is -1.7 (inactive).
Consider `O=C(Nc1cccc(C(F)(F)F)c1)Nc1ccc2snnc2c1`, for which the fold change is -1.55 (inactive).
For `Cc1cc(=O)n2[nH]c(NC(=O)c3cccs3)nc2n1`, the fold change was -1.29 (inactive).
On to `CC(C)C(NS(=O)(=O)c1ccc2c(c1)oc(=O)n2C)C(=O)NCc1cccs1` (stereo not given), for which the fold change was -1.35 (inactive).
`O=C(NCC1(c2ccccc2)CCCC1)c1ccc2c(=O)n3c(nc2c1)CCCCC3`: the fold change is -1.33 (inactive).
Regarding `CCOC(=O)C1=C(CS(=O)(=O)c2ccc(Cl)cc2)NC(=O)NC1c1ccc(OCC)cc1` (stereo not given), the fold change is 1.7 (inactive).
`Cn1c(=O)c(=O)n(C)c2cc(S(=O)(=O)N3CCCC3C(=O)NC3CCCCC3)ccc21` (stereo not given): the fold change is 1.05 (inactive).
On the same count and under the same terms, in the case of `CNC(=O)CN1C(=O)COc2ccc(S(=O)(=O)N3CCOCC3)cc21` it was -1.1 (inactive).
Take `CCCC1=NN(C(=O)CSCc2ccccc2Cl)C(O)(C(F)(F)F)C1` (stereo not given): the fold change was -2.03 (active).
Turning to `Cc1cc(C)n(-c2nc3ccccc3n3nnnc23)n1`, the fold change was 1.46 (inactive).
Regarding `O=C(CSc1nc(-c2cccs2)cc(C(F)(F)F)n1)NCc1cccnc1`, the fold change is -2.7 (active).
As for `O=C(Cn1ncc2c3ccccc3n(Cc3ccccc3)c2c1=O)N1CCCC1`, the fold change was -1.21 (inactive).
On the same count and under the same terms, then `CC1(C)CC(=O)c2sc(NC(=O)c3ccccc3)nc2C1`, with -1.97 (inactive); and `CC1Cc2ccccc2N1S(=O)(=O)c1cccc2cccnc12` (stereo not given), with -2.15 (active).
On to `CS(=O)(=O)N1N=C(c2cccs2)CC1c1ccccc1F` (stereo not given), for which the fold change is -1.2 (inactive).
Regarding `CC(C)Oc1ccc(C2CC(=O)Nc3cc4c(cc32)OCCO4)cc1` (stereo not given), the fold change is 1 (inactive).
As for `Cc1ccc(-c2nc3ccccc3n3cc4c(=O)n(C)c(=O)n(C)c4c23)cc1`, the fold change was -1.32 (inactive).
Turning to `CCOc1ccc(C2CC(=O)Nc3cc4c(cc32)OCO4)cc1Cl` (stereo not given), the fold change is -1.12 (inactive).
Take `CN1CCc2c(sc3c2C(=O)NC(c2ccc(OC(=O)c4ccccc4Cl)cc2)N3)C1` (stereo not given): the fold change is -1.85 (inactive).
On the same count and under the same terms, in the case of `COc1ccc(S(=O)(=O)N2N=C(c3ccc(NS(C)(=O)=O)cc3)CC2c2ccco2)cc1` (stereo not given) it was 1.12 (inactive).
Consider `S=c1nc(-c2ccccc2)n(CCCn2ccnc2)c2c1CCCC2`, for which the fold change was 1.02 (inactive).
With `CCOC(=O)c1ccc(N2C(=O)c3n[nH]c(-c4ccco4)c3C2c2ccc(C)cc2)cc1` (stereo not given), the fold change was -2.14 (active).
`O=C(NCCc1c[nH]c2ccccc12)c1cc2ccccn2n1`: the fold change is 1.7 (inactive).
The same measure, in the same setting: in the case of `COCCCN1CN=C(Nc2nc(C)c3ccc(C)cc3n2)NC1` it was -1.94 (inactive).
Take `Cc1cc(NC(=O)CSCc2nc(-c3cccc(Cl)c3)oc2C)no1`: the fold change is 1.06 (inactive).
The same measure, in the same setting: then `Cc1cc(C(=O)Nc2ccc(F)cc2F)on1`, with 1.55 (inactive); and `O=c1oc2cc(O)ccc2cc1S(=O)(=O)c1ccc(Cl)cc1`, with -2.04 (active); and `COC(=O)c1ccc(C(=O)OC)c(NC2=NS(=O)(=O)c3ccccc32)c1`, with 1.16 (inactive).
As to `CC(Sc1nc(-c2ccco2)nc2c1c(=O)n(C)c(=O)n2C)C(=O)O` (stereo not given), the fold change is 1.38 (inactive).
For `CCCN(CCC)C(=O)C1CCCN(S(=O)(=O)c2ccc3c(c2)oc(=O)n3C)C1` (stereo not given), the fold change was 1.49 (inactive).
Turning to `O=C1C2C(c3cccs3)NC(Cc3ccccc3)(C(=O)O)C2C(=O)N1c1ccc(F)cc1` (stereo not given), the fold change is -1.06 (inactive).
